# Laboratory results from PubChem BioAssay (EPA / NIEHS).
# Active and inactive are the calls of the source. The calls were made as follows: active = hit-call score of the fitted dose curve at least 0.9, where 1 is the maximum; inactive = score below 0.9.
# Tests used:
# [1] = ATG_CRE_CIS: Attagene CIS-FACTORIAL HepG2 Assay for human cAMP Responsive Element (CRE) binding protein 3 (AID 2282926); conditions: HepG2 CRE cis-reporter, Attagene multiplexed mRNA; actives raise or lower the signal
# Method in brief: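 Liver-derived HepG2, transfected with a CRE-containing reporter panel, exposed 24 h; transcript levels sized and quantified by capillary electrophoresis of labelled amplicons; signal changes either way referenced to vehicle.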
# [2] = target: CCAAT/enhancer-binding protein beta (Homo sapiens) (UniProt P17676); test: ATG_C_EBP_CIS: Attagene CIS-FACTORIAL HepG2 Assay for human CCAAT/Enhancer Binding Protein (C/EBP) beta (AID 2282927); conditions: HepG2 Attagene cis-factorial transcription factor reporter; actives raise or lower the signal
# Method in brief: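 Transiently transfected HepG2 (MRTU library, endogenous TF-driven promoters); 24 h dosing; total RNA → oligo(dT) RT → PCR → 6-FAM primer extension → HpaI digest → CE; fit bidirectionally vs DMSO.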
# [3] = ATG_CMV_CIS: Attagene CIS-FACTORIAL HepG2 Assay for human CMV (Internal Marker) (AID 2282928); conditions: HepG2 CMV promoter reporter, transcription factor profiling; actives raise or lower the signal;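 also: endpoint acts as a background internal control marker rather than a target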
# Method in brief: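 Bidirectional fits against DMSO are applied to reporter mRNA, read by RT-PCR with capillary electrophoresis, from HepG2 cells exposed 24 h. The endpoint serves as an internal CMV background marker within the cis-factorial reporter panel.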
# [4] = ATG_DR4_LXR_CIS: Attagene CIS-FACTORIAL HepG2 Assay for human Liver X Receptor (LXR), DR4 submotif (AID 2282929); conditions: HepG2 Attagene DR4 cis-reporter, mRNA transcription; actives raise or lower the signal
# Method in brief: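 Total RNA from 24 h-treated, MRTU-transfected HepG2 cells underwent reverse transcription, PCR, fluorescent primer extension and restriction digestion before capillary electrophoresis. Both increases and decreases in reporter signal were fitted against DMSO.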
# [5] = target: Aryl hydrocarbon receptor (Homo sapiens) (UniProt P35869); test: ATG_Ahr_CIS: Attagene CIS-FACTORIAL HepG2 Assay for human Aryl Hydrocarbon Receptor (Ahr) (AID 2282930); conditions: HepG2 AhR cis-factorial reporter transcription; actives raise or lower the signal
# Method in brief: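 Read-out: reporter mRNA quantified by RT-PCR with fluorescent primer extension and capillary electrophoresis. Human HepG2 liver cells carried transfected cis-promoter reporter units and were exposed to chemical for 24 h; gain or loss fitted relative to DMSO.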
# [6] = ATG_AP_1_CIS: Attagene CIS-FACTORIAL HepG2 Assay for human Activator Protein 1 (AP-1) (AID 2282931); conditions: HepG2 Attagene cis-factorial AP-1 reporter mRNA; actives raise or lower the signal
# Method in brief: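 HepG2, transient cis-reporter transfection; 24 h; readout RT-PCR/CE fluorescence; DMSO baseline, gain and loss fitted.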
# [7] = target: Transcription factor E2F1 (Homo sapiens) (UniProt Q01094); test: ATG_E2F_CIS: Attagene CIS-FACTORIAL HepG2 Assay for human E2F Transcription Factor 1 (AID 2282935); conditions: HepG2 Attagene cis-reporter, E2F reporter RNA transcripts; actives raise or lower the signal
# Method in brief: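 Liver-derived HepG2 cells expressing transfected promoter-driven reporter units received test chemical for 24 hours. Signal gains or losses were fitted bidirectionally against DMSO.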
# [8] = ATG_E_Box_CIS: Attagene CIS-FACTORIAL HepG2 Assay for human Enhancer Box (E-box) (AID 2282936); conditions: HepG2 E-box cis-reporter transcription, actives raise or lower the signal
# Method in brief: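 In this cell-based setup, HepG2 cells bearing transfected promoter-driven reporter units were exposed to chemicals for 24 h; reporter transcripts were amplified, 6-FAM-labelled, cut with HpaI and sized by capillary electrophoresis.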
# [9] = ATG_M_61_CIS: Attagene CIS-FACTORIAL HepG2 Assay for M61 Transcription Factor (Internal Marker) (AID 2282937); conditions: HepG2 Attagene CIS-FACTORIAL M61 internal marker reporter; actives raise or lower the signal
# Method in brief: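 Transfect HepG2 with MRTUs; dose 24 h; isolate RNA; reverse-transcribe with DNase I treatment; PCR-amplify, FAM-label and cut with HpaI for 2 h at 37 C; resolve by CE. Bidirectional fitting against DMSO.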
# [10] = ATG_M_19_CIS: Attagene CIS-FACTORIAL HepG2 Assay for M19 Transcription Factor (Internal Marker) (AID 2282939); conditions: HepG2 Attagene CIS-FACTORIAL M19 internal marker reporter; actives raise or lower the signal
# Method in brief: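 Readout: fluorescent reporter-transcript fragments by capillary electrophoresis after RT-PCR. Human HepG2 liver cells carried transfected MRTU constructs reporting endogenous transcription-factor activity; exposure 24 h. Gain or loss of signal fitted relative to DMSO.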
# [11] = ATG_ERE_CIS: Attagene CIS-FACTORIAL HepG2 Assay for Estrogen Response Element (ERE) (AID 2282940); conditions: HepG2 ERE cis-reporter, Attagene RNA transcript; actives raise or lower the signal
# Method in brief: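 Readout: reporter mRNA induction by RT-PCR, FAM-labelled primer extension, HpaI digestion and capillary electrophoresis, 24 h after dosing transfected HepG2 cells. Endogenous transcription factors act on cis-element-regulated reporters. Gain or loss fitted against DMSO.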
# [12] = ATG_Ets_CIS: Attagene CIS-FACTORIAL HepG2 Assay for human Erythroblast Transformation Specific (ETS) (AID 2282941); conditions: HepG2 ETS cis-reporter transcription, actives raise or lower the signal
# Method in brief: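 Endogenous transcription factor activity read as reporter mRNA via RT-PCR and capillary electrophoresis, with gain or loss fitted bidirectionally against DMSO. Human HepG2 liver cells, transiently transfected CIS reporter constructs, 24 h exposure.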
# [13] = target: Hepatocyte nuclear factor 3-beta (Homo sapiens) (UniProt Q9Y261); test: ATG_FoxA2_CIS: Attagene CIS-FACTORIAL HepG2 Assay for human Forkhead box A2 (FOXA2) (AID 2282942); conditions: HepG2 cis-reporter transcription factor activity, 24 h; actives raise or lower the signal
# Method in brief: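 24 h dosing of HepG2 bearing cis-reporter constructs; mRNA readout by RT-PCR/CE fluorescence; bidirectional fit, DMSO baseline.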
# [14] = ATG_FoxO_CIS: Attagene CIS-FACTORIAL HepG2 Assay for human Forkhead box O (FoxO) (AID 2282943); conditions: HepG2 Attagene cis-reporter, FoxO element, mRNA; actives raise or lower the signal
# Method in brief: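 Read-out: fluorescence of 6-FAM-labelled reporter cDNA fragments resolved by capillary electrophoresis. Transiently transfected HepG2 cells were dosed for 24 h; activity fitted in both directions relative to DMSO controls.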
# [15] = ATG_GATA_CIS: Attagene CIS-FACTORIAL HepG2 Assay for human GATA Binding Protein (AID 2282944); conditions: HepG2 GATA cis-element reporter, Attagene multiplex mRNA; actives raise or lower the signal
# Method in brief: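 Read-out: fluorescent reporter mRNA fragments resolved by capillary electrophoresis after RT-PCR. Human liver HepG2 cells carried transiently transfected cis-regulated reporter constructs; chemicals incubated 24 h; gain or loss of signal fitted relative to DMSO.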
# [16] = ATG_GLI_CIS: Attagene CIS-FACTORIAL HepG2 Assay for human Zinc Finger Protein GLI1 (AID 2282945); conditions: HepG2, Attagene cis-factorial reporter mRNA, GLI element; actives raise or lower the signal
# Method in brief: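 Transiently transfected HepG2 cells report endogenous transcription factor activity via cis-element-driven reporter units. After 24 h compound exposure, reporter mRNA was measured by RT-PCR with capillary electrophoresis; bidirectional fitting against DMSO baseline.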
# [17] = ATG_AP_2_CIS: Attagene CIS-FACTORIAL HepG2 Assay for human Activator Protein 2 (AP-2) (AID 2282932); conditions: HepG2 AP-2 cis-reporter, Attagene transcription factor profiling; actives raise or lower the signal
# Method in brief: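 Liver-derived HepG2 line, cis-reporter system measuring endogenous factors; 24 h dosing; reporter mRNA detected by fluorescent RT-PCR and capillary electrophoresis.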
# [18] = ATG_BRE_CIS: Attagene CIS-FACTORIAL HepG2 Assay for human Bone Morphogenetic Protein (BMP) Response Element (BRE) (AID 2282933); conditions: HepG2 BMP response element reporter, Attagene transcription factor profiling; actives raise or lower the signal
# Method in brief: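 Read-out: reporter mRNA induction quantified by RT-PCR and capillary electrophoresis after 24 h chemical exposure of transfected HepG2 cells. Endogenous factor activity on the BMP response element; gain or loss fitted against DMSO baseline.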
# [19] = ATG_EGR_CIS: Attagene CIS-FACTORIAL HepG2 Assay for human Early Growth Response 1 (EGR1) (AID 2282938); conditions: HepG2 Attagene CIS-FACTORIAL EGR reporter mRNA; actives raise or lower the signal
# Method in brief: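 After a 24 h treatment of transiently transfected HepG2 cells, total RNA was reverse-transcribed and reporter sequences PCR-amplified, labelled and run on capillary electrophoresis. Reporters sit under cis-regulatory promoters sensing endogenous factors.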
# [20] = target: Retinoic acid receptor alpha (Homo sapiens) (UniProt P10276); test: ATG_DR5_RAR_CIS: Attagene CIS-FACTORIAL HepG2 Assay for human Retinoic Acid Receptor Alpha (RARE), DR5 submotif (AID 2282934); conditions: HepG2 Attagene cis-factorial RARE DR5 reporter, mRNA; actives raise or lower the signal
# Method in brief: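 Read-out: DR5-driven reporter transcript measured by RT-PCR, 6-FAM primer extension, HpaI digest and capillary electrophoresis. Human HepG2 liver cells carry transiently transfected cis-element reporter constructs; dosing lasts 24 h. Gain or loss of signal fitted against DMSO baseline.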
# Hepatocyte nuclear factor 3-beta (Homo sapiens), sequence (Q9Y261 whole entry, looked up): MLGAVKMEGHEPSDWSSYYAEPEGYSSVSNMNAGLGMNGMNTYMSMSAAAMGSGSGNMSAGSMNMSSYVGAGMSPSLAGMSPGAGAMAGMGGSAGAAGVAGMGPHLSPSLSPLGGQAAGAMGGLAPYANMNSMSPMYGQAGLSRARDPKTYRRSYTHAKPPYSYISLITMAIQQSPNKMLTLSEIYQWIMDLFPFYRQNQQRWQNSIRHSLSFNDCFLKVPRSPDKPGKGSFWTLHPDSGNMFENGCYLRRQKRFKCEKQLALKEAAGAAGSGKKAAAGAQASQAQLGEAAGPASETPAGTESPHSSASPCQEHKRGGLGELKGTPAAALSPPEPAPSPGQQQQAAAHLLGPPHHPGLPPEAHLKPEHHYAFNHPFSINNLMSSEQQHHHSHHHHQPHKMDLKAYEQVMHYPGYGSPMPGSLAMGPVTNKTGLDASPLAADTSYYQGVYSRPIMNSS
# CCAAT/enhancer-binding protein beta (Homo sapiens), sequence (P17676 whole entry, looked up): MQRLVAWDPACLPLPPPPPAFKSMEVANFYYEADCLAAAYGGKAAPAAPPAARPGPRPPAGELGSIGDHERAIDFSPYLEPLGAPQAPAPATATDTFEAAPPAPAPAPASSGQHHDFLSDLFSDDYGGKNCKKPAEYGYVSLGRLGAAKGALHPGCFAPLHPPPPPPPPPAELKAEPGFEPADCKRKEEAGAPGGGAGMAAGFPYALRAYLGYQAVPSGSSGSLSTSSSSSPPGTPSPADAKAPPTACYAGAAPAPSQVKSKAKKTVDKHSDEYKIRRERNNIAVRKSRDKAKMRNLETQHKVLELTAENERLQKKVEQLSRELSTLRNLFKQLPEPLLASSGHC
# Aryl hydrocarbon receptor (Homo sapiens), sequence (P35869 whole entry, looked up): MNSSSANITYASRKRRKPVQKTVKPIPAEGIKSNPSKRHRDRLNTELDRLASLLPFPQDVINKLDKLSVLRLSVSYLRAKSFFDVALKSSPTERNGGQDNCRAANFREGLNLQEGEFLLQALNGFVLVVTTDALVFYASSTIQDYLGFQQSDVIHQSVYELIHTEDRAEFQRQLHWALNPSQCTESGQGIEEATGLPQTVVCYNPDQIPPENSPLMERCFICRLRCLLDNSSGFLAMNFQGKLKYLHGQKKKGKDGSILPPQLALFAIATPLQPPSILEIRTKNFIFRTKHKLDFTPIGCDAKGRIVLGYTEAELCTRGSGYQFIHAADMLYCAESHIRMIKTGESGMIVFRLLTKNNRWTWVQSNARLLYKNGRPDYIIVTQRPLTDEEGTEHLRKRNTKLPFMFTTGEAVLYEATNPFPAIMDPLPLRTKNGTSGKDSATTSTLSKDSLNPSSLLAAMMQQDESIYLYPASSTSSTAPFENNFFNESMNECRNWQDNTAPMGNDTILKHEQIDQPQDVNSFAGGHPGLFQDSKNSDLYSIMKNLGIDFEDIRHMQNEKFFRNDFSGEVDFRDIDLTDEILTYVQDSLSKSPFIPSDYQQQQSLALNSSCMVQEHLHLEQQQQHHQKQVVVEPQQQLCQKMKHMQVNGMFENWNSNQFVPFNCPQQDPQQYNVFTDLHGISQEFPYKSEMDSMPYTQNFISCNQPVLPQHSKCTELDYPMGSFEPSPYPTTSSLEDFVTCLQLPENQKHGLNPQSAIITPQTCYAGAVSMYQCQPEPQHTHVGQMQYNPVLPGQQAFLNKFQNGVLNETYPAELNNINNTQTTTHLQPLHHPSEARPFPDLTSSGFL
# Transcription factor E2F1 (Homo sapiens), sequence (Q01094 whole entry, looked up): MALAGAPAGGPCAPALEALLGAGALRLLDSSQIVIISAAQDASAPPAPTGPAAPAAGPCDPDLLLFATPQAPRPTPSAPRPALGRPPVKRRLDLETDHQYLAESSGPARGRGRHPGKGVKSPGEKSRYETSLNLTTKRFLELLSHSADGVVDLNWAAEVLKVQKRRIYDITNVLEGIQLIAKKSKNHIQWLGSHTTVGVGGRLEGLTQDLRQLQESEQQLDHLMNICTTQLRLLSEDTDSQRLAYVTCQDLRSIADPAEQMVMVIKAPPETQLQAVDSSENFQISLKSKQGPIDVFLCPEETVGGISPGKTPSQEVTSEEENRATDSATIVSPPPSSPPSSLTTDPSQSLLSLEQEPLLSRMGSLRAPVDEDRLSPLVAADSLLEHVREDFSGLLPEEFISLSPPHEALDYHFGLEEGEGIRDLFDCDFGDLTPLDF
# Retinoic acid receptor alpha (Homo sapiens), sequence (P10276 whole entry, looked up): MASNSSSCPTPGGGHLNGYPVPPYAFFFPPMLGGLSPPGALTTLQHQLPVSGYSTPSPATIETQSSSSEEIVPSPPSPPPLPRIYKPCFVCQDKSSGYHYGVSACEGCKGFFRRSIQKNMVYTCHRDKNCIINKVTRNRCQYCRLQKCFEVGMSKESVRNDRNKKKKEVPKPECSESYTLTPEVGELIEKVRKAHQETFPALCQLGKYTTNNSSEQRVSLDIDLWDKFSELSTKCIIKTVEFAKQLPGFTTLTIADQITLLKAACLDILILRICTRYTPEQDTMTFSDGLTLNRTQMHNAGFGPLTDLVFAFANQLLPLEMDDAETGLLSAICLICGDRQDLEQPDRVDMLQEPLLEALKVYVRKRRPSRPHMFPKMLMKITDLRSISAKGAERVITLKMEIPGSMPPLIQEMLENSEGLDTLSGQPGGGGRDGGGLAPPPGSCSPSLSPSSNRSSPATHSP
smiles,measurement,setting,value
CC1COc2ccccc2N1C(=O)C(Cl)Cl (configuration not stated),outcome,[1],inactive
same,outcome,[2],inactive
same,outcome,[3],inactive
same,outcome,[4],inactive
same,outcome,[5],inactive
same,AC50,[6],27.4 µM (active)
same,outcome,[7],inactive
same,outcome,[8],inactive
same,outcome,[9],inactive
same,outcome,[10],inactive
same,outcome,[11],inactive
same,outcome,[12],inactive
same,outcome,[13],inactive
same,AC50,[14],21 µM (active)
same,outcome,[15],inactive
same,outcome,[16],inactive
CC(CCO)CCc1ccccc1 (configuration not stated),outcome,[1],inactive
same,outcome,[2],inactive
same,outcome,[3],inactive
same,outcome,[4],inactive
same,outcome,[5],inactive
same,outcome,[17],inactive
same,outcome,[18],inactive
same,outcome,[8],inactive
same,outcome,[9],inactive
same,outcome,[19],inactive
same,outcome,[10],inactive
same,AC50,[11],24.2 µM (active)
same,outcome,[12],inactive
same,outcome,[13],inactive
same,outcome,[14],inactive
same,outcome,[15],inactive
same,outcome,[16],inactive
CC[C@]12CCCN3CCc4c(n(c5ccccc45)[C@@](O)(C(=O)OC)C1)[C@@H]32,outcome,[1],inactive
same,outcome,[2],inactive
same,outcome,[3],inactive
same,outcome,[4],inactive
same,outcome,[5],inactive
same,outcome,[17],inactive
same,outcome,[18],inactive
same,outcome,[20],inactive
same,outcome,[7],inactive
same,outcome,[8],inactive
same,outcome,[9],inactive
same,outcome,[19],inactive
same,outcome,[10],inactive
same,outcome,[12],inactive
same,outcome,[14],inactive
same,outcome,[16],inactive
CC(C)(C)C(=O)c1ccccc1,outcome,[1],inactive
same,outcome,[2],inactive
same,outcome,[3],inactive
same,outcome,[4],inactive
same,outcome,[5],inactive
same,outcome,[6],inactive
same,outcome,[18],inactive
same,outcome,[7],inactive
same,outcome,[8],inactive
same,outcome,[9],inactive
same,outcome,[19],inactive
same,outcome,[11],inactive
same,outcome,[12],inactive
same,outcome,[13],inactive
same,outcome,[14],inactive
same,outcome,[15],inactive
same,outcome,[16],inactive
Nc1cc([N+](=O)[O-])ccc1Cl,outcome,[1],inactive
same,outcome,[2],inactive
same,outcome,[3],inactive
same,outcome,[4],inactive
same,AC50,[5],20.2 µM (active)
same,outcome,[17],inactive
same,outcome,[18],inactive
same,outcome,[7],inactive
same,outcome,[8],inactive
same,outcome,[9],inactive
same,outcome,[19],inactive
same,outcome,[10],inactive
same,outcome,[12],inactive
same,outcome,[13],inactive
same,outcome,[14],inactive
same,outcome,[15],inactive
same,outcome,[16],inactive
Cc1ccc(Nc2ccc(O)c3c2C(=O)c2ccccc2C3=O)cc1,outcome,[1],inactive
same,outcome,[2],inactive
same,outcome,[3],inactive
same,outcome,[4],inactive
same,outcome,[5],inactive
same,outcome,[17],inactive
same,outcome,[18],inactive
same,outcome,[7],inactive
same,AC50,[8],20.3 µM (active)
same,outcome,[9],inactive
same,outcome,[10],inactive
same,outcome,[11],inactive
same,outcome,[12],inactive
same,outcome,[13],inactive
same,outcome,[14],inactive
same,outcome,[15],inactive
same,outcome,[16],inactive
CC(C)(C)c1n[nH]c(=S)n(N)c1=O,outcome,[1],inactive
same,outcome,[2],inactive
same,outcome,[3],inactive
same,outcome,[4],inactive
same,AC50,[5],23.9 µM (active)
same,outcome,[17],inactive
same,outcome,[18],inactive
same,outcome,[7],inactive
same,outcome,[8],inactive
same,outcome,[9],inactive
same,outcome,[19],inactive
same,outcome,[10],inactive
same,outcome,[11],inactive
same,outcome,[13],inactive
same,outcome,[14],inactive
same,outcome,[15],inactive
same,outcome,[16],inactive
